The source of these data is PubChem BioAssay (NCI).

What all share (experiment): NCI-60 one-dose screen, 48 h (100 = growth as untreated, 0 = no growth, -100 = all killed)
What all share (conditions): 10 µM unless noted

For test [1], the system named is NCI-H23 lung.
Test [2] has as its system NCI-H226 lung.
Test [3] concerns NCI-H322M lung.
Test [4] concerns HOP-62 NSCLC.
The test system of test [5] is NCI-H460 lung.
The subject of test [6] is HOP-92 NSCLC.
Test [7] concerns NCI-H522 lung.
Test [8] relates to A549/ATCC NSCLC.
Test [9] deals with 786-0 renal.
For test [10], the system named is COLO 205 colon.
The test system of test [11] is DU-145 prostate.
Test [12] relates to K-562 leukemia.
The test system of test [13] is MALME-3M melanoma.
The subject of test [14] is MDA-MB-231 breast.
Test [15] deals with RXF 393 renal.
For test [16], the system named is SF-268 CNS.
The subject of test [17] is SF-295 CNS.
Test [18] has as its system SF-539 CNS.
Test [19] relates to UACC-257 melanoma.
For test [20], the system named is M14 melanoma.

Compounds without any hit were thinned out: in the full panel of roughly 83,000, 20% have a hit.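 Assay: single dose, 48 h. Readout: percent growth (0 = no net growth; negative = cell death). Active: <10.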 Unmarked numbers belong to inactive results. Calls of active or inactive are those of the source.

On to `COc1ccc(C2C3=C(COC3=O)N(CCO)c3cc4c(cc32)OCO4)cc1OC` (centres undefined), for which the growth in test [1] was 73.6%; in [2] it was 115%; in test [3], 104%; in test [4], 70.6%; in test [5], 95.8%; in test [6], 68.7%. Moreover, the growth is 66.2% in [7]; 90.7% in [8]; 84% in test [9]; 83.6% in test [10]; 100% in test [11]; 52% in test [12]. In addition, the growth in test [13] was 104%; in test [14] it was 101%; in [15], 81.4%; in [16], 91%; in [17], 62.6%; in [18], 91.9%. Also, the growth in test [19] was 90.6%; in test [20] it was 68.6%.
In the case of `O=c1cc(CNc2cc(F)cc(F)c2)c2ccc(I)cc2[nH]1`, the growth in test [1] is 46.3%; in test [2], 68.6%; in test [3], 48.3%; in [4], 37.5%; in [5], 18.5%; in [6] it was 54%. Besides, the growth was 15.6% in [7]; 38.6% in test [8]; 43.7% in test [9]; 33.7% in test [10]; 38.4% in [11]; 9.97% (active) in test [12]. Besides, the growth was 38.9% in [13]; 60.6% in test [14]; 15.1% in test [15]; 46.9% in test [16]; 30.9% in test [17]; -12.6% (active) in [18]. The values for the growth in test [19] and in [20] were 53.4% and 20%, respectively.
Consider `N#Cc1nn(-c2cc(=O)[nH]c3ccc(Br)cc23)c(N)c1C#N`, for which the growth was 102% in test [1]; 98.4% in test [2]; 93.3% in test [3]; 83.2% in test [4]; 105% in test [5]; -90.8% (active) in [6]. The growth in [7] is 78.4%; in test [8], 101%; in test [9], 97.4%; in test [10], 80%; in [11], 117%; in test [12], -12.4% (active). Moreover, the growth in [13] is 89.4%; in [14], 85.3%; in [15] it was 115%; in [16], 108%; in [17] it was 101%; in test [18] it was 105%. Moreover, the figures for the growth in test [19] and in test [20] were 93.4% and 90.1%, respectively.
`CCn1cc(C(=O)O)c(=O)c2cc(F)c(N3CCN(CC(=O)Nc4ccccc4)C(C)C3)c(F)c21` (centres undefined): the growth in test [1] is 91.3%; in [2], 100%; in test [3], 85.7%; in test [4] it was 101%; in [5], 99.2%; in [6] it was 97%. Moreover, the growth is 92.5% in [7]; 97.9% in test [8]; 92.5% in [9]; 106% in [10]; 104% in [11]; 87.1% in [12]. Besides, the growth in [13] was 97.9%; in test [14] it was 87.1%; in [15], 101%; in test [16] it was 93.7%; in test [17], 95.3%; in test [18] it was 99.1%. Besides, the growth in test [19] is 102%; in test [20] it was 105%.
Take `COc1ccc(CN2C(=O)OC(C)(COC(C)=O)C2=O)cc1` (centres undefined): the growth in [1] is 108%; in test [2], 98.1%; in test [3], 99%; in [4], 106%; in test [5], 111%; in [6], 100%. For the same molecule, the growth is 91.4% in test [7]; 94.5% in test [8]; 106% in test [9]; 119% in test [10]; 107% in test [11]; 94.5% in test [12]. The growth in test [13] was 102%; in test [14], 103%; in test [15] it was 105%; in [16] it was 102%; in test [17], 99.7%; in [18] it was 96%. Besides, the figures for the growth in [19] and in test [20] were 100% and 105%, respectively.
Consider `O=C(Nc1ncc(Cc2ccccc2)s1)c1sc2ccccc2c1Cl`, for which the growth in [1] was 40.8%; in test [2] it was 65%; in test [3] it was 43.4%; in [4], 25%; in test [5], 8.39% (active); in [6], 76.7%. The growth was -2.01% (active) in [7]; 26.6% in test [8]; 43.2% in [9]; 16.8% in test [10]; 17% in test [11]; 12.1% in test [12]. For the same molecule, the growth was 51% in test [13]; 55.5% in [14]; -5.07% (active) in test [15]; 52.1% in test [16]; 17.7% in test [17]; -1.43% (active) in test [18]. Moreover, the growth in test [19] is 54.6%; in [20] it was 11.1%.
On to `Cn1c(=O)c2[nH]c(SC/C(=N/O)c3ccc(Br)cc3)nc2n(C)c1=O`, for which the growth in [1] is 35.7%; in [2], -7.02% (active); in [3], 34.8%; in test [4] it was 8.56% (active); in test [5], 20.9%; in test [6], -72.9% (active). The growth was -14.5% (active) in test [7]; 60.4% in test [8]; -68.6% (active) in [9]; 110% in test [10]; 68.4% in test [11]; 67.1% in [12]. Moreover, the growth is 20% in test [13]; -5.9% (active) in [14]; -73.4% (active) in [15]; 50% in test [16]; 13.9% in test [17]; -53.6% (active) in [18]. For the same molecule, the growth in test [19] was 84%; in [20], 58.8%.
Turning to `C[C@H](c1nc2ccc(C#N)cc2[nH]1)[C@H]1CC[C@H]2[C@@H]3CCC4=CC(=O)CC[C@]4(C)[C@H]3CC[C@]12C`, the growth in [1] is 59.7%; in [2], 78.4%; in test [3], 94.4%; in test [4], 101%; in [5], 64%; in test [6], -9.25% (active). The growth in [7] is 69.8%; in test [8] it was 63.9%; in [9] it was 67.4%; in test [10], 79.2%; in test [11], 68.9%; in test [12], 40.8%. Moreover, the growth was 85.6% in test [13]; 70.1% in test [14]; 64.3% in [15]; 78.5% in test [16]; 48.7% in test [17]; 62.9% in test [18]. Further, the figures for the growth in [19] and in test [20] were 68.2% and 70.1%, respectively.
With `COc1cc(/C=C/C(=O)c2cc(OC)c(OC)c(OC)c2)ccc1Oc1nc2c(c(=O)n(C)c(=O)n2C)n1C`, the growth in test [1] was -51.1% (active); in [2], -35.4% (active); in test [3], 0% (active); in test [4], -40.8% (active); in [5] it was -5.25% (active); in [6], 3.39% (active). The growth was -68.7% (active) in test [7]; -13.2% (active) in test [8]; -87.4% (active) in test [9]; -77% (active) in test [10]; 7.64% (active) in [11]; 10.2% in [12]. The growth in [13] was -26.8% (active); in test [14], 9.39% (active); in test [15] it was -89.4% (active); in test [16], 11.9%; in test [17], -10.1% (active); in test [18], -24.9% (active). The growth is 40.8% in test [19] and -28.5% (active) in test [20].
As for `O=C(NN1C(=O)CSC1c1cccc([N+](=O)[O-])c1)c1ccc(NC(=O)c2ccccn2)cc1` (centres undefined), the growth in [1] was 94.4%; in [2], 106%; in test [3], 90.5%; in test [4] it was 95.4%; in [5], 102%; in [6], 104%. In addition, the growth in [7] is 95.3%; in test [8] it was 100%; in test [9] it was 96.9%; in [10], 103%; in [11], 94.1%; in test [12], 100%. The growth in test [13] was 94.4%; in [14], 113%; in test [15], 115%; in test [16], 96.1%; in test [17], 97.2%; in [18], 99.8%. The results for the growth in test [19] and in [20] were 99% and 102%, respectively.
On to `CCOC(=O)C1=C(c2ccccc2)N=C2N(c3ccccc3)N=C(C(C)=O)N2C1c1ccc(F)cc1` (centres undefined), for which the growth in test [1] is 105%; in test [2], 97.7%; in test [3], 99.2%; in test [4] it was 98.6%; in test [5] it was 100%; in test [6] it was 93.3%. Besides, the growth in test [7] was 97.3%; in test [8], 101%; in test [9], 99.6%; in [10], 113%; in [11], 106%; in test [12], 96.3%. For the same molecule, the growth was 97.7% in test [13]; 98.8% in [14]; 75.5% in test [15]; 99.2% in [16]; 98.6% in test [17]; 101% in [18]. Moreover, the growth in test [19] is 113%; in test [20] it was 101%.
For the molecule `Cc1ccc2c(/C=C/C(=O)c3cc(CN4CCOCC4)c(O)c4nc(C)ccc34)cc(CN3CCOCC3)c(O)c2n1`, the growth in test [1] is -2.24% (active); in [2] it was -13% (active); in test [3], 17%; in [4], -7.03% (active); in [5] it was 7.83% (active); in test [6] it was 30.9%. In addition, the growth in test [7] was -54.8% (active); in test [8] it was 11.3%; in test [9], -31.9% (active); in test [10] it was -25.8% (active); in test [11], -55.9% (active); in test [12] it was 1.93% (active). Besides, the growth in test [13] is 42.9%; in test [14], 11.5%; in test [15], -74.5% (active); in [16], 13.2%; in test [17], 23%; in [18], -29.4% (active). Besides, the growth in [19] is 7.95% (active); in test [20], -20.1% (active).
For the molecule `COC(=O)/C=C1/SC(=NCc2ccccc2)N(CCc2c[nH]c3ccccc23)C1=O`, the growth in test [1] is 87.2%; in [2], 109%; in test [3], 98.9%; in test [4], 102%; in test [5], 91.8%; in test [6], 74.6%. Further, the growth in test [7] is 77.1%; in test [8], 93.1%; in test [9], 89.4%; in test [10], 98.7%; in test [11] it was 72.5%; in [12], 48.5%. Further, the growth in test [13] was 108%; in [14], 91%; in [15] it was 81.9%; in test [16] it was 90.3%; in test [17], 89.9%; in test [18], 105%. Further, the growth in test [19] is 81.6%; in test [20] it was 80.5%.
Take `COc1ccc(-c2cc(C(=O)N3N=C(c4ccc(N)cc4)CC3c3ccc(Cl)cc3)c3ccccc3n2)cc1` (centres undefined): the growth was 48.1% in test [1]; 76.5% in [2]; 52.4% in test [3]; 36.3% in [4]; 12.8% in test [5]; 45.4% in test [6]. Besides, the growth was 16.9% in [8]; 25.4% in test [9]; 2.76% (active) in test [10]; 13.9% in test [11]; 7.4% (active) in test [12]; 79% in [13]. The growth is 44.2% in [14]; 21.6% in [15]; 35% in test [16]; 21.6% in [17]; 5.56% (active) in test [18]; 55.2% in [19]. Besides, in test [20], the growth was 9.68% (active).
